Results published in PubChem BioAssay (NCATS).
Records with an inconclusive call do not appear. The source made the active and inactive calls. Calls follow the shape of the dose curve; as a rule, active = well fitted cell-killing curve with a large enough effect; inconclusive = small, poorly fitted or top-dose-only effect, or effect the other way; inactive = flat fitted curve, though single readings scatter.

Columns and labels:
Experiment in all cases: Primary qHTS to identify gynecologic anti-cancer compounds using libraries of approved drugs and bioactive compounds (AID 1345084); also: nearly all actives have a fitted effect of over 55% in size
[1] = test system: C33A; conditions: Gynecologic cancer cell panel viability, ATPlite luminescence, 48 h; series mostly up to 57.5 µM
How it was run: (§1)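 In this quantitative HTS, cell killing is estimated from loss of ATP-dependent luciferase light. Cells see five compound concentrations over a 48 h exposure.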

[2] = test system: CASKI; conditions: Gynecologic cancer cell panel viability, ATPlite luminescence, 48 h; series mostly up to 57.5 µM
How it was run: as §1

[3] = test system: Es-2; conditions: Gynecologic cancer cell panel viability, ATPlite luminescence, 48 h; series mostly up to 57.5 µM
How it was run: as §1

[4] = test system: HeLa; conditions: Gynecologic cancer cell panel viability, ATPlite luminescence, 48 h; series mostly up to 57.5 µM
How it was run: as §1

[5] = test system: Hek293T; conditions: Gynecologic cancer cell panel viability, ATPlite luminescence, 48 h, control line for the selectivity index; series mostly up to 57.5 µM
How it was run: as §1

[6] = test system: JEG-3; conditions: Gynecologic cancer cell panel viability, ATPlite luminescence, 48 h; series mostly up to 57.5 µM
How it was run: as §1

[7] = test system: OV90; conditions: Gynecologic cancer cell panel viability, ATPlite luminescence, 48 h; series mostly up to 57.5 µM
How it was run: as §1
% is scaled to controls: 0 for no effect and ±100 for the full control effect; potency is read from the fitted curve at half-maximal effect.

CN(C)c1ccc(NC(=O)NS(=O)(=O)c2ccc(Cl)cc2)cc1
inactive: Potency [1] | Potency [2] | Potency [3] | Potency [4] | Potency [5] | Potency [6] | Potency [7]

CC(C)CCCCC(=O)N[C@@H](CO)C(=O)N[C@@H](CC(C)C)C(=O)[C@@]1(CO)CO1
inactive: Potency [1] | Potency [2] | Potency [3] | Potency [4] | Potency [5] | Potency [6] | Potency [7]

C=C1C(=O)O[C@@H]2C[C@@]3(C)CCCC(=C)[C@]3(O)C[C@H]12
inactive: Potency [1] | Potency [2] | Potency [3] | Potency [4] | Potency [6] | Potency [7]

COC(=O)c1ccc(N2CCN(C)CC2)c(NC(=O)c2cccc(OC)c2)c1
inactive: Potency [1] | Potency [2] | Potency [3] | Potency [4] | Potency [5] | Potency [6] | Potency [7]

CC/C(C)=C/C(=O)OC1C(OC2(C)CCC3C(C4C(C)CCC42)C3(C)C)OC(C)C(O)C1O (stereo unspecified)
inactive: Potency [1] | Potency [2] | Potency [3] | Potency [4] | Potency [5] | Potency [6] | Potency [7]

C=C1CC2OC(=O)C(=C)C2C(OC(=O)/C(C)=C\C)CC2(C)OC1=CC2=O (stereo unspecified)
inactive: Potency [2] | Potency [4] | Potency [7]
active: Potency [1] 11.2 µM | Potency [3] 10 µM

O=C1NC(=O)C(c2cnc3ccccn23)=C1c1cn2c3c(cc(F)cc13)CN(C(=O)N1CCCCC1)CC2
inactive: Potency [1] | Potency [2] | Potency [3] | Potency [4] | Potency [5] | Potency [6] | Potency [7]

COc1cc2c(cc1OC)CN(C(=O)/C=C/c1c(-c3ccccc3)n(C)c3ncccc13)CC2
inactive: Potency [1] | Potency [2] | Potency [3] | Potency [4] | Potency [6] | Potency [7]

CCCC(=O)C1(c2ccccc2)CCN(C(=O)[C@@H](Cc2ccc(OC)cc2)NC(=O)[C@@H](N)Cc2cncn2C)CC1
inactive: Potency [1] | Potency [2] | Potency [3] | Potency [4] | Potency [5] | Potency [6] | Potency [7]

COc1cc2nc(N3CCN(C(=O)COc4c(OC)cccc4C(C)C)CC3)nc(N)c2cc1OC
inactive: Potency [1] | Potency [2] | Potency [3] | Potency [4] | Potency [5] | Potency [6] | Potency [7]

Cc1cc(N2CCOCC2)ccc1Nc1nc(NC2CCCCC2)c2[nH]cnc2n1
inactive: Potency [1] | Potency [2] | Potency [3] | Potency [4] | Potency [5] | Potency [6] | Potency [7]

CC(=O)OC1CC(C)(C(=O)O)CC2C3=CC(=O)C4C5(C)CCC(OC6OC(C(=O)O)C(O)C(O)C6OC6OC(C(=O)O)C(O)C(O)C6O)C(C)(C)C5CCC4(C)C3(C)CCC12C (stereo unspecified)
inactive: activity change, negative = cytotoxicity [1] 10.4% [at 11.6 µM] | activity change, negative = cytotoxicity [2] 12.9% [at 11.6 µM] | activity change, negative = cytotoxicity [3] 12.5% [at 11.6 µM] | activity change, negative = cytotoxicity [4] 14.8% [at 11.6 µM] | activity change, negative = cytotoxicity [5] 7.86% [at 11.6 µM] | activity change, negative = cytotoxicity [6] 5.64% [at 11.6 µM] | activity change, negative = cytotoxicity [7] 2.42% [at 11.6 µM]

CN1CCN(C(=O)CN[C@@H]2C[C@H]2c2ccc(OCc3ccccc3)cc2)CC1
inactive: Potency [1] | Potency [2] | Potency [3] | Potency [4] | Potency [5] | Potency [6] | Potency [7]

Clc1ccc(Cn2c(Cc3ccccc3)nc3ccccc32)cc1
inactive: Potency [1] | Potency [2] | Potency [3] | Potency [4] | Potency [5] | Potency [6] | Potency [7]

CC(=O)OC1C(=O)C2C3OCC4=C3[C@@](C)(CC[C@@H]4O)CC[C@]2(C)[C@H]1C(C)C (stereo partly specified)
inactive: Potency [1] | Potency [2] | Potency [3] | Potency [4] | Potency [5] | Potency [6] | Potency [7]

COc1ccc(N(C(=O)Nc2c(C)cccc2C)c2cc(Nc3ccc(N4CCN(C)CC4)cc3)ncn2)c(OC)c1
inactive: Potency [1] | Potency [2] | Potency [3] | Potency [4] | Potency [6]

COc1ccc(NC(=O)c2ccc(-c3ccc(-c4nnc(C)o4)cc3C)cc2)cc1N1CCN(C)CC1
inactive: Potency [1] | Potency [2] | Potency [3] | Potency [4] | Potency [5] | Potency [6] | Potency [7]

CC(C)(C[C@@](O)(Cc1cc2ccncc2[nH]1)C(F)(F)F)c1cc(F)ccc1O
inactive: Potency [1] | Potency [2] | Potency [3] | Potency [4] | Potency [6] | Potency [7]

O=C(NC1(c2ccccc2)CC1)c1c(CN2CCC(N3CCCCC3)CC2)c(-c2cccc(C(F)(F)F)c2)nc2cc(Br)ccc12
inactive: Potency [1] | Potency [2] | Potency [3] | Potency [4] | Potency [6]
active: Potency [7] 17.8 µM

O[C@@](Cc1ncc(CC2(C(F)(F)F)CC2)[nH]1)(c1ccc(-n2cccn2)cc1)C(F)(F)F
inactive: Potency [1] | Potency [2] | Potency [3] | Potency [4] | Potency [5] | Potency [6] | Potency [7]

Nc1nc2c(c(N3CC[C@@H](N)C3)n1)CCCc1ccccc1-2
inactive: Potency [1] | Potency [2] | Potency [3] | Potency [4] | Potency [6]

COc1ccc2c(c1)C(C(=O)N(Cc1ccc(N(C)C)cc1)c1ccc(C(C)C)cc1)CCC2 (stereo unspecified)
inactive: Potency [1] | Potency [2] | Potency [3] | Potency [4] | Potency [5] | Potency [6] | Potency [7]

N#Cc1cc(CN2CCC(Nc3ncnc4sc(Cl)cc34)CC2)ccc1F
inactive: Potency [1] | Potency [2] | Potency [4] | Potency [6]

O=C(Nc1nc2ccc([N+](=O)[O-])cc2s1)C1CCCCC1
inactive: Potency [1] | Potency [2] | Potency [4] | Potency [5] | Potency [6] | Potency [7]

Cc1[nH]c(/C=C2\C(=O)Nc3ccc(F)cc32)c(C)c1C(=O)NCCN1CCCC1
inactive: Potency [1] | Potency [2] | Potency [3] | Potency [5] | Potency [6] | Potency [7]

CCC1C(=O)N(C)c2cnc(Nc3ccc(C(=O)NC4CCN(C)CC4)cc3OC)nc2N1C1CCCC1 (stereo unspecified)
active: Potency [1] 20 µM | Potency [2] 3.98 µM | Potency [6] 28.2 µM

C[C@H](CN(C)C)Oc1nc(Nc2cc3cccc(Cl)c3cn2)cnc1C#N
inactive: Potency [1] | Potency [2] | Potency [4] | Potency [6] | Potency [7]

COc1cc2ncnc(Nc3cccc(I)c3)c2cc1OC
inactive: Potency [1] | Potency [2] | Potency [3] | Potency [5] | Potency [6] | Potency [7]

COc1cc(F)c(F)c(Nc2ccc(I)cc2F)c1NS(=O)(=O)C1(CC(O)CO)CC1 (stereo unspecified)
inactive: Potency [1] | Potency [2] | Potency [4] | Potency [5] | Potency [6]

CCn1c2ccccc2c2cc(Nc3ccnc(NCCCN4CCOCC4)n3)ccc21
inactive: Potency [1] | Potency [2] | Potency [4]

C=C(C)C(=O)O[C@H]1[C@H]2C(=C)C(=O)O[C@@H]2C[C@@H](C)[C@@H]2O[C@@H]2C(=O)[C@](C)(O)[C@@H]1OC(=O)C(=C)C
active: Potency [1] 10 µM | Potency [2] 10 µM | Potency [3] 7.94 µM | Potency [5] 2.82 µM | Potency [6] 12.6 µM

Cn1c(CO)c(-c2ccccc2)c2cc([N+](=O)[O-])ccc21
inactive: Potency [1] | Potency [2] | Potency [3] | Potency [5] | Potency [6] | Potency [7]

O=S(=O)(NCc1cccc2ccccc12)c1cc(Cl)c(Oc2cccc(N3CCNCC3)c2)s1
inactive: Potency [1] | Potency [2] | Potency [4] | Potency [6] | Potency [7]

COC1CC(O[C@H]2CC[C@]3(C)C4CC[C@@]5(C)C(=O)[C@]4(CC[C@@H]3C2)CC[C@@H]5C2=CC(=O)OC2)OC(C)C1OC1OC(COC2OC(CO)C(O)C(O)C2O)C(O)C(O)C1O (stereo partly specified)
active: Potency [1] 2.82 µM | Potency [3] 2.82 µM

C=C1C(=O)O[C@@H]2[C@H]1CC[C@H](C)C(CCC(=O)O)C2(C)O (stereo partly specified)
inactive: Potency [1] | Potency [2] | Potency [4]

Cc1nc(Nc2cnn(C3CCNCC3)c2)nc2c1N(C)C(=O)c1cc3ccccc3cc1N2C
inactive: Potency [1] | Potency [2] | Potency [3] | Potency [5] | Potency [6] | Potency [7]

Cn1ncc(Cl)c1-c1cc(C(=O)NC(CN)Cc2ccc(F)c(F)c2)oc1Cl (stereo unspecified)
active: Potency [1] 3.16 µM | Potency [5] 0.794 µM
inactive: Potency [3] | Potency [4]

CC(C)S(=O)(=O)Nc1ccc(F)c(C(=O)c2c[nH]c3ncc(-c4cccnc4)cc23)c1F
inactive: Potency [1] | Potency [2] | Potency [5] | Potency [6]

CCOc1ccc(Cc2nc(-c3c(C)nc4ccccn34)cs2)cc1
active: Potency [1] 0.355 µM | Potency [3] 0.0891 µM

Cc1nc(NC(=O)N2CCCC2C(N)=O)sc1-c1ccnc(C(C)(C)C(F)(F)F)c1 (stereo unspecified)
inactive: Potency [1] | Potency [3] | Potency [5] | Potency [6]
active: Potency [2] 3.55 µM

C=CC(=O)N1CCC(Oc2cc3c(Nc4ccc(Cl)c(Cl)c4F)ncnc3cc2OC)CC1
inactive: Potency [1] | Potency [3] | Potency [6]
active: Potency [2] 22.4 µM

CC1CCCC[C@H]2C(=O)C=C[C@H](O)[C@@H]2CC(=O)O1 (stereo partly specified)
active: Potency [1] 20 µM | Potency [3] 10 µM | Potency [5] 15.8 µM
inactive: Potency [2]

COc1cc2c(cc1-c1c(C)noc1C)ncc1[nH]c(=O)n(C(C)c3ccccn3)c12 (stereo unspecified)
inactive: Potency [1] | Potency [2] | Potency [5] | Potency [6]

C=C1C(=O)O[C@@H]2C[C@@]3(C)C[C@@H](O)C[C@H](C)C3=C[C@H]12
inactive: Potency [1] | Potency [2] | Potency [4] | Potency [5] | Potency [6] | Potency [7]

C/C1=C/CCC2=CC(OC2=O)C(C)(C)/C=C/C1=O (stereo unspecified)
active: Potency [1] 10 µM | Potency [2] 6.31 µM | Potency [3] 8.91 µM | Potency [5] 12.6 µM

Cn1sc(=O)n(Cc2ccccc2)c1=O
inactive: Potency [1] | Potency [2] | Potency [3] | Potency [4] | Potency [7]

O=C(c1c(F)ccc(NS(=O)(=O)N2CC[C@@H](F)C2)c1F)c1c[nH]c2ncc(-c3cnc(C4CC4)nc3)cc12
inactive: Potency [1] | Potency [2] | Potency [4] | Potency [5] | Potency [6]

C=C1C(=O)O[C@@H]2/C=C(\CO)CC/C=C(/C=O)C[C@H](O)[C@@H]12
inactive: Potency [1] | Potency [2] | Potency [4] | Potency [6] | Potency [7]

C=C1C(=O)OC2/C=C(\C)CC/C=C(\C)CC(OC(C)=O)C12 (stereo unspecified)
inactive: Potency [1] | Potency [2] | Potency [4] | Potency [5] | Potency [6] | Potency [7]

CC(=O)N1CCN(CCOc2ccc(C3CCN(C4=Nn5c(nnc5C(F)(F)F)CC4)CC3)cc2)CC1
inactive: Potency [1] | Potency [2] | Potency [3] | Potency [6] | Potency [7]

CC1CCC/C=C/C(=O)c2c(O)cc(O)cc2CC(=O)O1 (stereo unspecified)
active: Potency [1] 11.2 µM | Potency [5] 14.1 µM | Potency [6] 14.1 µM
inactive: Potency [2]

Cc1nc(NC(=O)N2CCC[C@H]2C(N)=O)sc1-c1ccnc(C(C)(C)C(F)(F)F)c1
inactive: Potency [1] | Potency [3] | Potency [4] | Potency [5] | Potency [6]
